High-throughput results (PubChem)
Rows were chosen to be rich in hits. Some 3.5% of all compounds tested hit in one or more screens of this group.
Myeloid diff MLP: promotes myeloid progenitor differentiation; ER-HoxA9 myeloid progenitors, lysozyme-GFP differentiation, flow cytometry; actives 1% (n = 360,000); calls only at 10 µM; AID 624256;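 active means normalized GFP-positive differentiation at or above the plate's own cutoff, the solvent-only control mean plus 3 SD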;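 further: cells exposed to compound for four days before flow analysis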
M1 ag: human M1 muscarinic receptor agonism. P11229. CHO-K1 hM1, Fluo-8 calcium fluorescence, agonist mode; 0% DMSO, 100% acetylcholine EC100. actives 0.33% (n = 360,000). activation, % at 3 µM. AID 588814;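 active means activation above the run's mean compound activation plus 3 SD, cut at about 16% in these data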;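 further: peak over basal fluorescence ratio within a 140 s kinetic read after compound addition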
Target sequence (P11229 whole entry, looked up): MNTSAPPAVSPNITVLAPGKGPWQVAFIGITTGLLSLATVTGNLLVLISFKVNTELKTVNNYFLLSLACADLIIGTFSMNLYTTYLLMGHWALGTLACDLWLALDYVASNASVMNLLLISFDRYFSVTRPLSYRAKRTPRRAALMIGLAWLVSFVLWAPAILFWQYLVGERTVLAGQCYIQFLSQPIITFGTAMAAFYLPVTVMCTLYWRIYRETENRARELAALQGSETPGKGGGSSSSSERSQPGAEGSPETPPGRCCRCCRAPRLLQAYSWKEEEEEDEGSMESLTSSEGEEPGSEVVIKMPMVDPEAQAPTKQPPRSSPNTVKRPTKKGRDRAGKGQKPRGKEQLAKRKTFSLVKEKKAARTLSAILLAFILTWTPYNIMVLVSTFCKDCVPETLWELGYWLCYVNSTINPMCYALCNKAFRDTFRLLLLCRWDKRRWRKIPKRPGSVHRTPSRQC
CHRM1 PAM: positive allosteric modulators of human M1 muscarinic receptor. P11229. CHO-K1 hM1, Fluo-8 calcium fluorescence, ACh EC20; 0% = ACh EC20, 100% = maximal ACh. activation, % at 3 µM. actives 0.088% (n = 360,000); in the data active means activation above about 19%, passing the limit was not always enough
CHRM1 antagonist: antagonists of human M1 muscarinic receptor. P11229. AID 588852. inhibition, % at 3 µM. CHO-K1 hM1, Fluo-8 calcium fluorescence, ACh EC80 antagonist. actives 1.3% (n = 360,000);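 active means percent inhibition above its own plate's cutoff, namely the mean of that plate's compound wells plus 3 SD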;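 further: peak over basal fluorescence ratio during 140 s after agonist addition; 0% = ACh EC80 plus DMSO and 100% = DMSO alone without agonist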
ATG4B inh: inhibitors of human ATG4B cysteine protease; Q9Y4P1; ATG4B cleavage of LC3-PLA2, NBD-HPC fluorescence, 1 h; inhibition, % at 8.33 µM; actives 0.51% (n = 340,000); AID 504462; in the data active means inhibition above about 40%
SKN-1 inh: inhibitors of C. elegans SKN-1; inhibition, % at 21.8 µM; C. elegans VP596 Pgst-4::GFP/RFP ratio, acrylamide-induced, 24 h; actives 0.49% (n = 360,000);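 active means interference check ratio from 0.5 to 1.5 plus GFP to RFP signal ratio inhibition reaching or exceeding a fixed threshold, cut at about 30% in these data, passing the limit was not always enough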
Starred values were filed as active, the others as inactive; i = inactive; ? = inconclusive; . = no result shown; + = active, no number.

SMILES	Myeloid diff MLP	M1 ag	CHRM1 PAM	CHRM1 antagonist	ATG4B inh	SKN-1 inh
Cc1ccc([C@H]2C[C@@H](O)[C@H](n3cc(COC(=O)c4ccccc4)nn3)CN2C(=O)c2cccs2)cc1	i	-3.8	-4.0	0.3	.	14.6
Cc1nc2c(OCc3ccc(F)cc3)cccn2c1N(C)C(=O)CCC1CCCC1	i	-8.1	-33.0	42.9*	.	-5.6
Cc1ccc(N/C=C/C(=O)c2cccs2)cc1	i	-3.6	3.7	9.3	1.5	41.9*
CC(=O)c1ccccc1NC(=O)COC(=O)/C(=C/c1ccccc1)n1nnnc1C	?	-0.8	-0.7	8.3	0.8	-7.9
CC(C)NC(=O)C1(C)CCN1Cc1cccc(Cl)c1 (stereo not given)	i	-6.7	6.1	-9.8	.	22.4
COCCn1nnnc1C(c1cccc(OC)c1OC)N1CCN(C(=O)c2ccco2)CC1 (stereo not given)	.	-2.2	6.7	-2.1	-8.6	-3.2
OCCN(CCO)c1ccc(C(c2ccccc2Cl)c2ccc(N(CCO)CCO)cc2Cl)c(Cl)c1	i	-1.6	11.3	-5.6	31.6	36.4*
CCCCCc1ccc(OCCC[n+]2ccccc2)c(CCCCC)c1	i	-2.5	-27.4	69.1*	7.9	0.7
CN(C)CCCn1c(SCC(=O)N2c3ccccc3Sc3ccccc32)nc2ccccc2c1=O	i	-14.9	-27.2	38.7*	25.7	0.7
CCCCN1C(N)=NC[C@H]1Cc1ccc(O)cc1	i	-4.8	-8.4	17.4	-10.5	-1.5
O=C(OCC(=O)N1CCN(S(=O)(=O)c2ccc(Cl)cc2)CC1)c1cccc(OC(F)F)c1	i	0.0	6.9	-5.0	-7.3	13.7
CCN(CC)C(=O)c1cccc(-c2csc(C(O)c3ccco3)n2)c1 (stereo not given)	+	0.6	11.3	-10.9	.	-5.0
CCC(c1nnnn1-c1ccc2c(c1)OCCO2)N1CCN(c2ccccn2)CC1 (stereo not given)	i	.	.	.	.	2.7
COC(C(=O)Nc1cccc(F)c1)c1ccccc1 (stereo not given)	+	-2.6	11.8	-17.9	-7.1	-7.7
CCCCn1c(NS(=O)(=O)c2ccccc2)c(S(=O)(=O)c2ccc(C)cc2)c2nc3ccccc3nc21	i	1.1	1.9	-1.8	75.3*	-3.4
Cc1cc(NCCCN2CCOCC2)n2nc(C)c(-c3ccccc3)c2n1	+	-5.2	-7.0	13.8	-5.1	16.1
CN1CCN(c2ccc(S(=O)(=O)N3CCCCC3)cc2NC(=O)COc2ccc([N+](=O)[O-])cc2)CC1	i	-4.0	-12.7	32.0*	0.5	-5.1
Cc1ccc(S(=O)(=O)N2CCN(C(=O)c3ccccc3)CC2)cc1	+	-2.3	7.3	-7.6	-3.8	11.7
O=C1[C@@H]2C(c3cccnc3)=NO[C@@H]2C(=O)N1c1ccc2ccccc2c1	i	-0.5	5.4	-11.0	-8.7	-2.6
CNc1nc(N)nc(-c2cc(Cl)ccc2OC)n1	i	-3.8	11.5	-2.1	-7.2	-11.0
CCOc1cc(/C=C2/SC(=S)N(Cc3ccccc3)C2=O)ccc1O	+	15.0	8.1	2.4	-4.2	-10.3
COc1ccc2oc(C(F)(F)C(F)(F)F)cc(=O)c2c1	i	-2.5	-3.4	-17.5	-1.0	14.2
Cc1cc(C)nc(SCC(=O)c2cc3ccccc3oc2=O)n1	i	-2.8	1.8	-14.7	1.2	11.5
COc1ccc(OCCN2CCC(C(=O)NC(c3ccc(F)cc3)c3ccc4ccccc4n3)CC2)cc1 (stereo not given)	i	-7.0	-11.6	11.3	.	-8.1
CCC(=O)Nc1nnc(SCCN2CCOCC2)s1	i	-7.8	-9.7	32.7*	-1.6	9.9
SMILES	Myeloid diff MLP	M1 ag	CHRM1 PAM	CHRM1 antagonist	ATG4B inh	SKN-1 inh
Fc1ccccc1-c1csc(-c2cccnc2)n1	i	4.0	14.8	-9.7	-0.4	25.4
Cc1cc(C(=O)CSc2nnc(-c3cccs3)n2Cc2ccccc2)c(C)n1C	i	-3.4	-5.6	-3.6	32.0	35.8*
O=C1/C(=C/c2cccnc2)SC(=S)N1Cc1ccco1	i	-3.0	2.9	-5.3	-0.4	-9.9
CCC(C)NCCOCCOc1cc(C)c(Cl)c(C)c1 (stereo not given)	i	-7.4	-25.3	53.7*	-2.9	1.9
CCSc1nsc(NC(=O)Nc2ccccc2F)n1	i	3.6	-11.6	21.9	-4.2	19.4
COC(=O)C(Cc1ccc(OC(=O)c2ccc(C(F)(F)F)cc2)cc1)N1Cc2ccccc2C1=O (stereo not given)	i	-0.6	-22.9	35.5*	2.5	7.9
CCCCN(C(=O)C1CCN(C(=O)c2ccccc2C)CC1)c1c(N)n(CCCC)c(=O)[nH]c1=O	+	-2.5	4.0	-1.5	-1.7	2.0
COc1ccc(/C=C2\SC(=O)N(CC(=O)Nc3ccccc3O)C2=O)cc1OC	i	-1.7	7.5	-11.5	-8.9	35.3*
O=[N+]([O-])c1ccc(Oc2ccc(S(=O)(=O)Nc3ccccc3)cc2)cc1	i	19.4*	-17.4	41.6*	-9.6	11.9
CC12CNCC(C)(CN(C(c3ccccc3)c3ccccc3)C1)C2	i	-5.7	-22.2	58.9*	25.1	6.9
CN(C)CCNC(=O)c1ccc2c(=O)n(Cc3ccc(Cl)cc3)c(=S)[nH]c2c1	+	-9.9	2.7	-4.5	6.3	6.9
COc1cccc(OC)c1C(=O)OCC(=O)NC1CCCCCC1	i	-2.7	11.0	-11.8	-2.2	7.8
CCOc1ccc(CC(=O)N/N=C/c2cccnc2)cc1	i	-0.8	4.5	-6.3	-8.9	8.4
COc1cccc(C(N)c2nc(-c3cc(F)cc(F)c3)cs2)c1 (stereo not given)	i	-5.9	-4.1	2.2	.	-3.6
CCN1/C(=C/C=C/c2oc3ccc4ccccc4c3[n+]2CC)Oc2ccc3ccccc3c21	.	.	.	.	91.0*	.
CC1CCN(CCOCCOc2ccc(Br)cc2Cl)CC1	i	-8.3	-23.2	45.2*	2.0	3.5
O=C(CSc1nc2ccccc2c(=O)n1-c1ccc(F)cc1)Nc1ccc(C(=O)O)cc1	i	-2.7	11.4	-15.7	8.7	7.7
CCn1ccnc1CNC(=O)c1ccc2oc(CCCc3ccccc3)nc2c1	i	-4.1	-21.4	32.8*	4.2	-5.7
O=C(Oc1ccccc1)N1CCN(c2ccc(F)cc2)CC1	i	-0.3	12.2	-14.1	-5.0	42.5*
CCC(C)N1C(=O)/C(=C/c2c(NCCCOC(C)C)nc3c(C)cccn3c2=O)SC1=S (stereo not given)	+	1.7	-1.9	12.5	3.4	71.0
Cc1ccc(C2(C)NC(=O)N(CC(=O)N3CCc4ccccc43)C2=O)cc1 (stereo not given)	i	29.2*	7.5	-17.0	-9.9	13.6
